# PubChem BioAssay (EPA / NIEHS)
# Several values for one entry are separate records, joined by “and”; a condition that tells them apart may be missing. Equal values may be shown once. Results filed as inconclusive are left out. Some structures have more than one record in an assay (separate samples or runs), and their calls can disagree. Activity calls are given as the source filed them. Rule for the calls: active = hit-call score of the fitted dose curve at least 0.9, where 1 is the maximum; inconclusive = response in the unintended direction; inactive = score below 0.9.
# How the values were obtained:
# [1] = target: Retinoic acid receptor alpha (Homo sapiens) (UniProt P10276); assay: NVS_NR_hRARa_Agonist: NovaScreen (NVS) Nuclear Receptor Binding Assay for human Retinoic Acid Alpha Receptor Agonism (RAR) (AID 2283361)
# Retinoic acid receptor alpha (Homo sapiens), sequence (P10276 whole entry, looked up): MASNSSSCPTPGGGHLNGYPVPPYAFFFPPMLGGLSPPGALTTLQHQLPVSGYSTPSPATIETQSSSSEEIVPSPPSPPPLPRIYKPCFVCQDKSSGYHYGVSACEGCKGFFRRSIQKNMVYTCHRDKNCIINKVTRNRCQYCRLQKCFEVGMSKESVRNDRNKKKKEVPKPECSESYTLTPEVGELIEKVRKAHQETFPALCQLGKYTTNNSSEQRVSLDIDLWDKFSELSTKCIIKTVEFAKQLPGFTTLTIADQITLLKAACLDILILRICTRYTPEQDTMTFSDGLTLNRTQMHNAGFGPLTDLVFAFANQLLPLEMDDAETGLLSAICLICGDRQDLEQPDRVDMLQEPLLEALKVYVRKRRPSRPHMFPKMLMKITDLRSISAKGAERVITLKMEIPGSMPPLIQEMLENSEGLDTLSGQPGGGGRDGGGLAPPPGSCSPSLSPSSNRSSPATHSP
# Summary of the method: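 Cell-free TR-FRET binding readout with extracted receptor protein, read 2 hours after dosing; gain-of-signal fitted relative to DMSO. Screened in duplicate at 25 uM, actives then run in concentration-response.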
# [2] = target: rat Androgen Receptor (AR), Ar (gene 24208) (UniProt P15207); assay: NVS_NR_rAR: NovaScreen (NVS) Nuclear Receptor Binding Assay for rat Androgen Receptor (AR) (AID 2283366)
# rat Androgen Receptor (AR), Ar (gene 24208), sequence (P15207 whole entry, looked up): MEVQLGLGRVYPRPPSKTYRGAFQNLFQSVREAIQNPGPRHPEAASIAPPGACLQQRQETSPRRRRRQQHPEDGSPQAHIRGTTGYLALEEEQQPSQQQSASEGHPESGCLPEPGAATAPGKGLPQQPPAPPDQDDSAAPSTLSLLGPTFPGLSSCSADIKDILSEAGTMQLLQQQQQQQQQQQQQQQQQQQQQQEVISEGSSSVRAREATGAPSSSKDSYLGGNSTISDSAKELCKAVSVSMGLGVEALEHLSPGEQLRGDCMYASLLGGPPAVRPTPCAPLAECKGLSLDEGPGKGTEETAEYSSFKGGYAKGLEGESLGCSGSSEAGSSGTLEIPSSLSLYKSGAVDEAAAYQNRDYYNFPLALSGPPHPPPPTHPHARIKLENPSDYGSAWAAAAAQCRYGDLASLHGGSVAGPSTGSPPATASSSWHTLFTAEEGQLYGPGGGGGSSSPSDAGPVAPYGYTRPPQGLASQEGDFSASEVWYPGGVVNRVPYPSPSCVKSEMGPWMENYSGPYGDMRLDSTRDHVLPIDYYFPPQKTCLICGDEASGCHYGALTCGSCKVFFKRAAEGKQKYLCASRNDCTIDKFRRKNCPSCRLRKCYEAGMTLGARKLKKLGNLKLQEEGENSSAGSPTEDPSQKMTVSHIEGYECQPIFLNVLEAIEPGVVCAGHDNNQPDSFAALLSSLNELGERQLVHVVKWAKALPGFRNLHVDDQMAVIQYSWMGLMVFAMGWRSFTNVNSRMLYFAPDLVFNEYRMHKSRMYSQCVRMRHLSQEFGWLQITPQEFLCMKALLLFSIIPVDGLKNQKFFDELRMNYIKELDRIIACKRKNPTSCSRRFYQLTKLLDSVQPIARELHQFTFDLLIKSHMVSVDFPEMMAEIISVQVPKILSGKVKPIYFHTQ
# Summary of the method: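 Cell-free radioligand binding on extracts of prostate from testosterone-pretreated rats, read by filter-based scintillation counting 18 h after dosing. Loss of bound signal fitted positively versus DMSO; primary screen in duplicate at 25 uM, actives followed up in concentration series.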
# [3] = target: Estrogen receptor beta (Homo sapiens) (UniProt Q92731); assay: OT_ER_ERbERb_0480: Odyssey Thera (OT) 8-hour HEK293T Protein-Complementation Assay for Estrogen Receptor-beta/-beta Homodimer (AID 2283357);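 note: active means signal gain over DMSO baseline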
# Estrogen receptor beta (Homo sapiens), sequence (Q92731 whole entry, looked up, the tested form may be a part): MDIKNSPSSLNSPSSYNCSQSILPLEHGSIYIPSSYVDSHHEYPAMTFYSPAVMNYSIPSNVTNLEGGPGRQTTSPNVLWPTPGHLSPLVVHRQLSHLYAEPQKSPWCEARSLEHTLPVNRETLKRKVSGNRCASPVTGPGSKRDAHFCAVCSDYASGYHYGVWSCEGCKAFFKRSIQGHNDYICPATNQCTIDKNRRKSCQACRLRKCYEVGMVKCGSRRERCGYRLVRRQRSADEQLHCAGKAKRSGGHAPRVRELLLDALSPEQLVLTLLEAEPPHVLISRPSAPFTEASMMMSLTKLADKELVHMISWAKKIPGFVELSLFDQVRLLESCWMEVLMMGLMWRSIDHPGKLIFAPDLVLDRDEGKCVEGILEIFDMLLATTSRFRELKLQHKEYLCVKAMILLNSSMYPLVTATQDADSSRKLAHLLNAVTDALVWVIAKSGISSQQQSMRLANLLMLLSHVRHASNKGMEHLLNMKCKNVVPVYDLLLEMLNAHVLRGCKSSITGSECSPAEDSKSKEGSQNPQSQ
# Summary of the method: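 Fluorescence intensity, nuclear for agonists and nuclear plus cytoplasmic for antagonists, was quantified by laser scanning cytometry versus vehicle after 8 h treatment. The cells were HEK293T stably carrying ER beta LBD fragment-complementation partners.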
# [4] = target: Retinoic acid receptor alpha (Homo sapiens) (UniProt P10276); assay: NVS_NR_hRAR_Antagonist: NovaScreen (NVS) Nuclear Receptor Binding Assay for human Retinoic Acid Alpha Receptor Antagonism (RAR) (AID 2283358)
# Summary of the method: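 Cell-free TR-FRET binding assay with extracted human RARalpha in antagonist mode, read 2 h after dosing. Loss of signal was fitted relative to DMSO; the primary screen used 25 uM in duplicate, with concentration series on follow-up.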
# PGR (gene 5241) = PGR (gene 5241) (UniProt P06401); assay: NVS_NR_hPR: NovaScreen (NVS) Nuclear Receptor Binding Assay for human Progestron Receptor (PR) (AID 2283360);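 note: active means loss of bound radioligand signal versus DMSO baseline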
# PGR (gene 5241), sequence (P06401 whole entry, looked up): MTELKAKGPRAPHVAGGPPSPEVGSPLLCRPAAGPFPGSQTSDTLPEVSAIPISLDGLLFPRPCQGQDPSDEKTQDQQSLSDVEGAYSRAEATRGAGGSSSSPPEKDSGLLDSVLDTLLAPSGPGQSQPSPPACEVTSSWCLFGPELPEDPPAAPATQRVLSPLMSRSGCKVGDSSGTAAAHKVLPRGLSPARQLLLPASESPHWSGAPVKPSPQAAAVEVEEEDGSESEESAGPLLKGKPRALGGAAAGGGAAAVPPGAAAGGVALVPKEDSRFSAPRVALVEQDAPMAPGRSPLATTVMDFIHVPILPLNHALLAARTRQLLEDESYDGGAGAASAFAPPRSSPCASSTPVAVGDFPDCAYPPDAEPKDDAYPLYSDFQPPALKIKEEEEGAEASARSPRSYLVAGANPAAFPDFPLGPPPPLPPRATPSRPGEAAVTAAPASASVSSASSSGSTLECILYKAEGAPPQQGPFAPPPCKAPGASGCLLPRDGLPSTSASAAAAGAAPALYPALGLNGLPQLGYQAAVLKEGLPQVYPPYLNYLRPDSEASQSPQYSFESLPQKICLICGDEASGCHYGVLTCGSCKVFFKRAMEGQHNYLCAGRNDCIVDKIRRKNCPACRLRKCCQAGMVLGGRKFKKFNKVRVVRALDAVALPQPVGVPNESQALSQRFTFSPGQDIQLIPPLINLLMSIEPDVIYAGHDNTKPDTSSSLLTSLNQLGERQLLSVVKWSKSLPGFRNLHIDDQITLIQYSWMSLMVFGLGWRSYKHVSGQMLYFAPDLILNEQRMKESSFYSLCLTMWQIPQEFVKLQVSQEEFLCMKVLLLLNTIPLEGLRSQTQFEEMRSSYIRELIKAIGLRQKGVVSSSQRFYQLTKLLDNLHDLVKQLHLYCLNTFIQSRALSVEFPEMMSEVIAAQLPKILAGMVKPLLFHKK
# Summary of the method: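 Cell-free radioligand binding using receptor protein extracted from T47D cells, read by scintillation counting 18 hours after dosing. Loss of signal relative to DMSO baseline indicates displacement; primary screen single concentration 25 uM in duplicate, actives followed in concentration series.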
# [5] = target: Glucocorticoid receptor (Homo sapiens) (UniProt P04150); assay: NVS_NR_hGR: NovaScreen (NVS) Nuclear Receptor Binding Assay for human Glucocorticoid Receptor (GR) (AID 2283363);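 for AC50: activity is loss of specific radioligand binding signal relative to DMSO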
# Glucocorticoid receptor (Homo sapiens), sequence (P04150 whole entry, looked up): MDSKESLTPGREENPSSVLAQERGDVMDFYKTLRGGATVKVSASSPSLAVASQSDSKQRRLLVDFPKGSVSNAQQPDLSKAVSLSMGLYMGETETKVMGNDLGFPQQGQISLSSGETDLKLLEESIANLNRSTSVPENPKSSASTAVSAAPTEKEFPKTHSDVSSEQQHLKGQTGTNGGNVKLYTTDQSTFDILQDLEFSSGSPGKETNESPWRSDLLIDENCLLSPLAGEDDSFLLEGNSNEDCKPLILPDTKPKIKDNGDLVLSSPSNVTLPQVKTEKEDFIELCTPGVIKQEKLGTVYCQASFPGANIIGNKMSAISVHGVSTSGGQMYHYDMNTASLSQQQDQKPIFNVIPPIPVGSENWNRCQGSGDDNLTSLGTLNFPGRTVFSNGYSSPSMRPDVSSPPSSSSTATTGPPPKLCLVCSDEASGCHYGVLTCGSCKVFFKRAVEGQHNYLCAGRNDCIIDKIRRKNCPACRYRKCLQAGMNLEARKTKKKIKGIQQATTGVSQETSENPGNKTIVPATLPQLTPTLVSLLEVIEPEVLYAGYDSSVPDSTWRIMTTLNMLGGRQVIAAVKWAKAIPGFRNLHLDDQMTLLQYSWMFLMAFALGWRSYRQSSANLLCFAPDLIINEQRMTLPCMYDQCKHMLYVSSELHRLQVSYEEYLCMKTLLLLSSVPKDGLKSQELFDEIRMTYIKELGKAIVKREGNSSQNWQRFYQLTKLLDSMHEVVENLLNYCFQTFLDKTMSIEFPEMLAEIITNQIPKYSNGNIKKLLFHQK
# Summary of the method: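 Cell-free radioligand displacement assay on extracted human GR, read 16 h after dosing by filter-based scintillation counting. Screened in duplicate at 25 uM, then concentration series for actives; loss of signal versus DMSO baseline.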
# [6] = target: human Thyroid Receptor Alpha (TRa), THRA (gene 7067) (UniProt P10827); assay: NVS_NR_hTRa_Antagonist: NovaScreen (NVS) Nuclear Receptor Binding Assay for human Thyroid Receptor Alpha Antagonism (TRa) (AID 2283362);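 note: activity is loss of signal relative to DMSO baseline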
# Summary of the method: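 In this biochemical format, receptor protein is dosed with chemical and read after 1 hour via AlphaLISA. Decreases from the DMSO baseline indicate antagonist activity; screening used 25 uM in duplicate before concentration-response confirmation.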
# [7] = target: Estrogen receptor (Homo sapiens) + Estrogen receptor beta (Homo sapiens) (UniProt P03372+Q92731); assay: OT_ER_ERaERb_1440: Odyssey Thera (OT) 24-hour HEK293T Protein-Complementation Assay for Estrogen Receptor-alpha/-beta Homodimer (AID 2283356);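 note: heteromer of ER alpha and ER beta binding domains; hits raise reporter fluorescence and both agonists and antagonists give an increase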
# Estrogen receptor (Homo sapiens) + Estrogen receptor beta (Homo sapiens), sequence (P03372 whole entry, looked up, the tested form may be a part): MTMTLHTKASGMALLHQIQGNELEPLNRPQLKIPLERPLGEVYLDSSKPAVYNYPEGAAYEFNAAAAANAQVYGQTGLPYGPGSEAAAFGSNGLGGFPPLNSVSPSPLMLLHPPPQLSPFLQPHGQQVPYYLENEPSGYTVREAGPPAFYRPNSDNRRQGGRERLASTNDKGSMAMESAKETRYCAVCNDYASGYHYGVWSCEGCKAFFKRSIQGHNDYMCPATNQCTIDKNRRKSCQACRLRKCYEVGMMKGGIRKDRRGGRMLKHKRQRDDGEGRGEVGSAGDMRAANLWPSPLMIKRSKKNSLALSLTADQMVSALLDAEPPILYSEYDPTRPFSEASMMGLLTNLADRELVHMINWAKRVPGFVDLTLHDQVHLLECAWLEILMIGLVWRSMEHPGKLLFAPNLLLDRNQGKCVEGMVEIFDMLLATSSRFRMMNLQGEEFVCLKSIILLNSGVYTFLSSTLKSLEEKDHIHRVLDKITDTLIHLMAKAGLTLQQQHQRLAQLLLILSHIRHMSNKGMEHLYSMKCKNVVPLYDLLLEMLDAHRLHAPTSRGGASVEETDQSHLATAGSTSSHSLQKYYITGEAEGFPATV
# Estrogen receptor (Homo sapiens) + Estrogen receptor beta (Homo sapiens), sequence (Q92731 whole entry, looked up, the tested form may be a part): as the sequence (Q92731 whole entry, looked up, the tested form may be a part) above
# Summary of the method: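 24 h exposure; HEK293T PCA cells with ERα/ERβ LBD fragments; signal rise in nuclear or whole-cell fluorescence over vehicle.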
# [8] = target: Nuclear receptor subfamily 1 group I member 2 (Homo sapiens) (UniProt O75469); assay: NVS_NR_hPXR: NovaScreen (NVS) Nuclear Receptor Binding Assay for human Pregnane X Receptor (PXR) (AID 2283365);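 note: a drop in FRET signal versus DMSO baseline means the compound binds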
# Nuclear receptor subfamily 1 group I member 2 (Homo sapiens), sequence (O75469 whole entry, looked up): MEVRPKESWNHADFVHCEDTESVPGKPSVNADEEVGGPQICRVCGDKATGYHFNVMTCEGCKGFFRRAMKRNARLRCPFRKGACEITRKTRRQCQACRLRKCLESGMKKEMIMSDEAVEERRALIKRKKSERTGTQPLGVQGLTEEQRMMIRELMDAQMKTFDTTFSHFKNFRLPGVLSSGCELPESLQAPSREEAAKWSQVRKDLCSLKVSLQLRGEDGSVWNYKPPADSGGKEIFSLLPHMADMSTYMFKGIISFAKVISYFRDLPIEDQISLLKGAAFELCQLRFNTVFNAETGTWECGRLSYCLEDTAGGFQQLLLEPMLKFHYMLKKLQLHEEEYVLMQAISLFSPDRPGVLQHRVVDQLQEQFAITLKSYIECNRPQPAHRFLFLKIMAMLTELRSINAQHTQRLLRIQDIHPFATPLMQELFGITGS
# Summary of the method: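 Read-out: TR-FRET, human PXR, 2 h post-dosing, cell-free. Loss of signal vs DMSO taken as binding activity; 25 uM primary, concentration series secondary.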
smiles,measurement,setting,value
OC1CCC(C2CCCCC2)CC1 (stereo not given),outcome,[1],inactive
C#C[C@]1(O)CC[C@H]2[C@@H]3CCC4=CC(=O)CC[C@@H]4[C@H]3CC[C@@]21C,outcome,[1],inactive
CCCCCCCCCCCCc1ccccc1S(=O)(=O)O,AC50,[2],3.66 µM (active)
CCC(=C(c1ccc(O)cc1)c1ccc(OCCN(C)C)cc1)c1ccccc1,AC50,[2],3.78 µM (active) [middle of 4 runs]
CCOC(=O)CC(O)(CC(=O)OCC)C(=O)OCC,outcome,[3],inactive
CCCCCCCCCCCCCC[N+](C)(C)C,AC50,[4],28.3 µM (active)
same,AC50,PGR (gene 5241),39.3 µM (active)
same,AC50,[5],6.85 µM (active) and 29.1 µM (active)
CCN(CC)CCNc1ccc(CNC=O)c2sc3ccc(OC)cc3c(=O)c12,outcome,[3],inactive
same,AC50,[1],8.9 µM (active)
same,AC50,[6],15.1 µM (active)
same,outcome,[5],inactive
CCCCCCC(=O)O,outcome,[7],inactive
same,outcome,[3],inactive
same,outcome,PGR (gene 5241),inactive
ClC1=C(Cl)C(Cl)(Cl)C(Cl)=C1Cl,outcome,[3],inactive
same,AC50,[8],40.8 µM (active)
CC(=O)NC1(c2cccc(F)c2)CCN(CC[C@@]2(c3ccc(Cl)c(Cl)c3)CN(c3ccccc3)C(=O)CO2)CC1,AC50,[6],20.8 µM (active)
same,outcome,[5],inactive
c1ccc2cc3c(ccc4ccccc43)cc2c1,outcome,[6],inactive
same,outcome,[8],inactive
CC(O)CO (stereo not given),outcome,[5],inactive
Cc1oc(-c2ccccc2)nc1CCOc1ccc(C[C@H](Nc2ccccc2C(=O)c2ccccc2)C(=O)O)cc1,outcome,[7],inactive
same,outcome,[3],inactive
same,AC50,[2],16.3 µM (active)
CCCCC(CC)COC(=O)CCCCC(=O)OCC(CC)CCCC (stereo not given),outcome,[7],inactive
same,outcome,[3],inactive
same,outcome,[1],inactive
COCC(C)OCC(C)O (stereo not given),outcome,[7],inactive
same,outcome,[8],inactive
CC[C@H](c1ccc(O)cc1)[C@@H](CC)c1ccc(O)cc1,AC50,[7],100 nM (active) [middle of 5 runs]
same,AC50,PGR (gene 5241),0.431 µM (active)
same,outcome,[8],inactive
same,outcome,[2],inactive
Cc1cc(CCN2CCN(c3nsc4ccccc34)CC2)cc2c1NC(=O)CC2(C)C,outcome,[7],inactive
same,outcome,[3],inactive
same,AC50,PGR (gene 5241),36 µM (active)
CC[C@H](C)[C@@H](C(=O)O)n1sc2ccccc2c1=O,outcome,[7],inactive
same,outcome,[3],inactive
same,outcome,PGR (gene 5241),inactive
same,outcome,[5],inactive
same,outcome,[8],inactive
O=C(O)c1ccccc1C(c1ccc(O)cc1)c1ccc(O)cc1,outcome,[7],inactive
same,outcome,[3],inactive
same,AC50,[5],10.2 µM (active)
same,outcome,[8],inactive
same,outcome,[2],inactive
Oc1cc2ccccc2c2ccccc12,outcome,[7],inactive
same,outcome,[3],inactive
same,AC50,PGR (gene 5241),11 µM (active)
same,AC50,[5],1.54 µM (active)
same,AC50,[2],4.75 µM (active)
CCCOc1sc(C(=O)N2CCC(c3cc(CN)ccc3F)CC2)c(C)c1Br,outcome,PGR (gene 5241),inactive
same,AC50,[5],15 µM (active)
same,AC50,[2],13.6 µM (active)
C=C(C)C(=O)OCCC(F)(F)C(F)(F)C(F)(F)C(F)(F)C(F)(F)C(F)(F)F,outcome,[7],inactive
same,outcome,[3],inactive
same,outcome,PGR (gene 5241),inactive
NC(=O)N1C(=O)C(C(=O)c2cc(Cl)cs2)c2cc(F)c(Cl)cc21 (stereo not given),outcome,[7],inactive
same,outcome,[3],inactive
same,AC50,[5],19.6 µM (active)
same,AC50,[2],6.36 µM (active)
O=C1OC2(c3ccccc31)c1cc(Br)c(O)c(Br)c1Oc1c2cc(Br)c(O)c1Br,AC50,[7],53.7 µM (active)
same,AC50,[5],20.9 µM (active)
Nc1cccc2c(N)cccc12,outcome,[7],inactive
same,outcome,[3],inactive
same,outcome,PGR (gene 5241),inactive
same,AC50,[1],20.5 µM (active)
same,AC50,[5],13.4 µM (active)
CN1CCN(c2ccccc2/C=C2\SCCN(c3ccc(Cl)c(Cl)c3)C2=O)CC1,outcome,[3],inactive
COC(=O)CCCCC(=O)OC,outcome,PGR (gene 5241),inactive
CCCCCCCC(=O)O,AC50,[7],17.1 µM (active)
same,AC50,[3],50 µM (active)
same,outcome,PGR (gene 5241),inactive
same,outcome,[8],inactive
O=c1c(-c2ccc(O)cc2)coc2cc(O)ccc12,AC50,[1],1.06 µM (active) and 6.6 µM (active)
same,outcome,[1],inactive
same,outcome,[2],inactive
CC(C)(C)c1ccc(O)c(C(C)(C)C)c1,outcome,[7],inactive
same,outcome,[3],inactive
same,outcome,[6],inactive
CC1=C(/C=C/C(C)=C/C=C/C(C)=C/C(=O)O)C(C)(C)CCC1,outcome,[4],inactive
CC(C)CCCCCCOC(=O)CCCCC(=O)OCCCCCCC(C)C,outcome,[4],inactive
same,outcome,[1],inactive
same,outcome,[5],inactive
